# Out of some 310,000 compounds screened, about 14,000 (4.5%) showed an effect of 50% or more. Effects have a minus sign here. This is one part of a sample in which strong results are shown more often than they occur.
# Target: human ether-à-go-go-related gene (hERG) potassium channel (human, UniProt Q12809)
# Assay: primary screen, population patch clamp on CHO cells stably expressing hERG; higher = less effect of the substance
# 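Also: peak tail current of the secondary pulse compared with the same well before compound.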
# human ether-à-go-go-related gene (hERG) potassium channel, sequence (Q12809 whole entry, looked up): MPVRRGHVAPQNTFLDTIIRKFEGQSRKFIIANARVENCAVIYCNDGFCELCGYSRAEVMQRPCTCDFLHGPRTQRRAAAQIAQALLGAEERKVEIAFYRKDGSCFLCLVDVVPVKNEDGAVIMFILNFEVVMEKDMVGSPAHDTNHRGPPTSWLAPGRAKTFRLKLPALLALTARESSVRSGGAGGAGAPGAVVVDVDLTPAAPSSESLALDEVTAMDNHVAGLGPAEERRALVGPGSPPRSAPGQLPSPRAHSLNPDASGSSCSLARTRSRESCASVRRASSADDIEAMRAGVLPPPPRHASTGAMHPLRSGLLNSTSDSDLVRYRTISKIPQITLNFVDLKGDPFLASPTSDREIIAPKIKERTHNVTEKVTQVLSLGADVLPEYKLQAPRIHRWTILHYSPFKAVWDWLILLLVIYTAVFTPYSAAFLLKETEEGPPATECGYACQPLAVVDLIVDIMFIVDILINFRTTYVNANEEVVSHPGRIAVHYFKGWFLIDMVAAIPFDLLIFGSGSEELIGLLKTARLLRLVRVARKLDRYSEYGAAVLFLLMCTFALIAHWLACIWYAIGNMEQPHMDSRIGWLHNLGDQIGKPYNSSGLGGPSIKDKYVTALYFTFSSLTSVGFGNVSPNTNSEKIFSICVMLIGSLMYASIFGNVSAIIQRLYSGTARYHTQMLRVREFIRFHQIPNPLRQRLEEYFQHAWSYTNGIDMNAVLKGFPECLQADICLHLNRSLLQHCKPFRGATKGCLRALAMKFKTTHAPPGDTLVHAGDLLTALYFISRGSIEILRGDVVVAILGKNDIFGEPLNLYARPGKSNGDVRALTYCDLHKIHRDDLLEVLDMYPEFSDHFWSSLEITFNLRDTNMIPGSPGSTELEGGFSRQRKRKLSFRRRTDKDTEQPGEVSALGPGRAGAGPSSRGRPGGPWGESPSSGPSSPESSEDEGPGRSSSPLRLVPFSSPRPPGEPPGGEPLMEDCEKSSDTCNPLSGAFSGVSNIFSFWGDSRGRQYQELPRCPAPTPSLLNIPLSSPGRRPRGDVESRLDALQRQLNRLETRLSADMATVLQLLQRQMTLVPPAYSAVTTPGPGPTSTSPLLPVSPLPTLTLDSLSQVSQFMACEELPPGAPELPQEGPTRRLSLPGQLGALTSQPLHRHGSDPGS
row,SMILES,"hERG current change (%, negative = inhibition) at 10uM"
1,NS(=O)(=O)c1ccc(CNC(=O)CSc2ccccc2)cc1,14.5%
2,Cc1n[nH]c(=O)nc1N1CCc2ccccc2C1,4.47%
3,Cl.c1ccc(OCCN2C3=NCCN3c3ccccc32)cc1,-73.3%
4,Cc1ccc(-n2cc(CNC(C)c3cnn(C)c3)c(-c3ccc(F)cc3)n2)cc1 (centres unmarked),-40%
5,CCN1CCCC1CN(Cc1cc2ccc(C)c(C)c2[nH]c1=O)C(=O)Nc1ccccc1OC (centres unmarked),-63.3%
6,CC(=O)c1c(C)[nH]c(C(=O)N2c3ccccc3CC2C)c1C (centres unmarked),5.33%
7,CC(C)C[C@H](NC(=O)C1CC(=O)N(c2ccc3c(c2)OCO3)C1)C(=O)NC1CCCCC1 (some centres unmarked),22.4%
8,Cc1ccnc(NC2CCCCC2)c1,20.4%
9,CC(CN1CCOCC1)OC(=O)C(C)(c1ccccc1)c1ccccc1 (centres unmarked),-8.05%
10,CCN(CC)C(=O)C1CCN(Cc2cn(C)nc2-c2ccc(Oc3ccccc3)cc2)CC1,-46.9%
11,COC(=O)Cc1cc(=O)oc2cc(O)ccc12,5.29%
12,Br.CC1(C(=O)CSc2nc3ccccc3s2)CCC(=O)O1 (centres unmarked),-2.67%
13,CCOC(=O)N1CCN(C/C(C)=C/c2ccccc2)CC1,-25.1%
14,C=CCNC(=O)CN1CCC(c2nc3ccccc3[nH]2)CC1,7.7%
15,COc1ccc(NC(=S)N(Cc2ccc(Cl)cc2)Cc2ccc(C(=O)O)cc2)cc1Cl,-3.51%
16,c1ccc(CCn2c(SCc3ccccc3)nnc2-c2ccncc2)cc1,-41.4%
17,COCCn1nnnc1C(c1ccccc1OC)N1CCN(C(=O)c2ccco2)CC1 (centres unmarked),-16.1%
18,COc1ccc(OCC(O)CNC(=O)c2ccccc2)cc1 (centres unmarked),9.92%
19,CCOc1ccc(-n2c(C)nnc2SCC(=O)N(CC)CC)cc1,2.63%
20,Cc1ccc2[nH]c3c(=O)n(CCN4CCOCC4)cnc3c2c1,-17.5%
21,Cc1n[nH]c(=S)n(NC(=O)CC(=O)Nn2c(=S)[nH]nc(C)c2=O)c1=O,45.4%
22,CCCc1cc(=O)oc2cc(C)cc(OCC(=O)NCCN3CCOCC3)c12,6.05%
23,Fc1ccccc1-c1nnc2c3ccccc3nc(N3CCOCC3)n12,-9.92%

row,SMILES,"hERG current change (%, negative = inhibition) at 10uM"
1,CC(=O)c1c(C)[nH]c(C(=O)CSc2nnc(-c3ccco3)n2Cc2ccccc2)c1C,-61.5%
2,O=C(NN=C1CCN(Cc2ccccc2)CC1)c1ccccc1,7.78%
3,COC(CNc1nc(SC)nc2sc3c(c12)CCN(C)C3)OC,-52.5%
4,CCOc1ccc(-n2c(SCC(=O)NC)nnc2-c2ccco2)cc1,-27.5%
5,CCC(=O)Nc1ccc2c(c1)nc(CN1CCCCC1)n2C,15%
6,COc1cc(CNn2nnnc2N)ccc1OCc1c(Cl)cccc1Cl,-1.22%
7,CCN(CC)CCC(=O)N1c2ccccc2CCc2ccc(NC(=O)OC)cc21.Cl,-8.57%
8,O=C(Nc1ccc2c(c1)OCCO2)c1ccc(S(=O)(=O)N2CCCCC2)cc1,4.38%
9,COc1ccccc1NC(=O)Cn1c(=O)oc2cc(S(=O)(=O)N3CCCC3)ccc21,16.6%
10,COc1ccc(C2=NOC(C(=O)N3CCOCC3)C2)cc1OC (centres unmarked),11.6%
11,O=S(CC1CC1(Cl)Cl)CC1CC1(Cl)Cl (centres unmarked),3.18%
12,COc1cccc(N=C2SC(C(=O)Nc3ccc(F)cc3)CC(=O)N2C)c1 (centres unmarked),-11%
13,COc1ccc(/C=N/Nc2cc(N(C)C)nc(N(C)C)n2)cc1,-28.5%
14,CCOC(=O)CN(C(=O)Cn1nnc(-c2ccc(C)cc2)n1)C(CC)C(=O)NC1CCCC1 (centres unmarked),-8.67%
15,O=C1CCCc2c1nc(-c1ccco1)n2O,12.1%
16,COc1ccc(-[n+]2c(C)cc(/C=C3\Sc4ccccc4N3C)cc2C)cc1.[I-],-60.2%
17,COc1cc2c(cc1OC)C(C)N(Cc1ccc3c(c1)OCO3)CC2 (centres unmarked),-3.76%
18,Cc1ccc(OCc2cc(C(=O)N3CCN(c4ccccc4)CC3)no2)cc1C,-0.317%
19,CC(Oc1ccc(Br)cc1)C(=O)NC1CCN(Cc2ccccc2)CC1 (centres unmarked),-80.4%
20,O=C(c1ccc(C(F)(F)F)cc1)C1CCCN(Cc2ccc(CO)o2)C1 (centres unmarked),-24.6%
21,Cc1ccc(-n2ncc3c2CC(C)(C)CC3NC(=O)c2ccc[n+]([O-])c2)cc1 (centres unmarked),-1.89%
22,Cc1noc(NS(=O)(=O)c2ccc(N/C=C/C(=O)c3ccncc3)cc2)c1C,-13%
23,COC(=O)c1ccc2c(=O)n(CCCCCC(=O)NCc3ccc4c(c3)OCO4)c(=O)[nH]c2c1,-31.7%

row,SMILES,"hERG current change (%, negative = inhibition) at 10uM"
1,CC(C)c1ccc(N(CC(=O)NCC2CCCO2)C(=O)Cn2nnc(-c3cccs3)n2)cc1 (centres unmarked),-42.5%
2,Cc1cc(N2CCN(c3nc4ccccc4s3)CC2)n2ncnc2n1,-77.6%
3,O=C(N/N=C/c1coc2ccccc2c1=O)c1cccc([N+](=O)[O-])c1,26.8%
4,O=C(C(NS(=O)(=O)c1cccc2nsnc12)c1ccccc1)N1CCN(c2ccccc2)CC1 (centres unmarked),-71.4%
5,CCOC(=O)N1CCN(c2cc(C)c(C(C)=O)cc2F)CC1,2.71%
6,S=c1[nH]c2ccccc2o1,18%
7,O=S(=O)(c1ccc(OCC(O)CN2CCc3ccccc3C2)cc1)N1CCOCC1 (centres unmarked),-4.43%
8,Cc1cccc(-n2c(C)cc(C(=S)N3CCOCC3)c2C)c1C,-7.9%
9,Cl.OC(CN1CC=C(/C=C/c2ccc(Br)cc2)CC1)c1ccccc1 (centres unmarked),-2.33%
10,COc1ccccc1CNC(=O)CSc1nc2ccccc2c(=O)n1CCCN1CCOCC1,-56%
11,CCOC(=O)C1(CCCc2ccccc2)CCN(C(=O)c2cnc(C)cn2)CC1,-39.8%
12,CN(C)C(CNC(=O)CCc1nc2cc(Cl)ccc2n(Cc2ccccc2)c1=O)c1ccccc1 (centres unmarked),-81.1%
13,CC(C)CN1CCC(=O)N([C@H](CSc2ccc(Br)cc2)c2ccccc2)CC1,-63.9%
14,CCOc1cc(/C=N/NC(=O)c2ccc(CN3CCOCC3)cc2)ccc1OC,-19.1%
15,CCCN(CC1CC1)C(=O)COC(=O)c1oc2ccc(OCC)cc2c1C,-27.8%
16,C=CCn1cc(CN2CCC(C(=O)Nc3cccc(-c4cccc(Cl)c4)c3)CC2)c(C)n1,-71.5%
17,CC1=CC(c2ccccc2)n2nc(N3C(=O)C4CC=CCC4C3=O)nc2N1 (centres unmarked),-7.93%
18,CCn1ccnc1CN1CCC(CO)(CCOc2ccccc2)CC1,-8.02%
19,O=C(NCCCn1ccnc1)c1cc(-c2ccccc2)on1,-16.3%
20,Cn1c(=NC(=O)COc2ccccc2)sc2ccccc21,-8.07%
21,COc1ccc(S(=O)(=O)Nc2ccc(Nc3ccccc3)cc2)cc1,5.15%
22,COc1ccc(C(=O)NC2CCCN(Cc3ccc(Cl)cc3)C2)c(OC)c1 (centres unmarked),-79.5%
23,CN(CC(=O)Nc1ccccc1Cl)C(=O)COC(=O)c1ccc(C(F)(F)F)cc1,-9.53%

row,SMILES,"hERG current change (%, negative = inhibition) at 10uM"
1,CCO.CCn1c(COc2ccc3c(c2)OCO3)nnc1SCC(=O)O,-0.394%
2,C=CCn1c(SCC(=O)c2ccc(NS(=O)(=O)c3ccccc3)cc2)nnc1-c1cccs1,-19.5%
3,O=C(CSc1nnc(Cn2c(=O)sc3ccccc32)n1-c1ccccc1)N1CCCCCC1,-12.5%
4,COc1cccc(-c2nn(-c3ccc(C)cc3)cc2C(=O)NCC2CCCO2)c1 (centres unmarked),-62.2%
5,O=C1CC(N2CCN(c3ccc(O)cc3)CC2)C(=O)N1Cc1cccs1 (centres unmarked),-7.15%
6,CCOCCCNC(=O)C(c1ccc(OC)cc1)N(Cc1ccc2c(c1)OCO2)C(=O)c1cnccn1 (centres unmarked),8.96%
7,COCCn1nnnc1C(c1ccccc1)N1CCN(C(=O)c2ccco2)CC1.Cl (centres unmarked),16.7%
8,Cc1c(CN2CCC(n3nccc3NC(=O)C3CCOC3)CC2)[nH]c2ccccc12 (centres unmarked),-30.6%
9,CC(O)c1ccc2c(c1)OCCOCCN(C)CCOCCO2 (centres unmarked),-1.64%
10,CCCCN(CCCNC(=O)c1ccc2nc(N3CCOCC3)sc2c1)Cc1ccccc1,-62%
11,CC(NC(=O)c1nn(C)c(=O)c2ccccc12)c1ccc(F)cc1 (centres unmarked),-3.84%
12,O=C(CSc1nc2c(sc3ccccc32)c(=O)n1CCO)NCC1CCCO1 (centres unmarked),-3.42%
13,Cc1cccc(C(=O)OCCN2CCOCC2)c1.Cl,12.3%
14,CC(C)=CCN1CCN(Cc2cc(F)ccc2-n2nc(C)cc2C)CC1CCO (centres unmarked),-25%
15,O=C(COc1coc(CN2CCN(c3ccccc3)CC2)cc1=O)NC1CCCC1,-13.6%
16,COCCN(CCOC)c1nc(-c2ccc(C)cc2)nc2ccccc12.Cl,-65.4%
17,COc1cccc(CC2(CO)CCCN(C(=O)c3cc[n+]([O-])cc3)C2)c1 (centres unmarked),10.4%
18,O=C(O)CNC(=O)/C(=C\c1cccc([N+](=O)[O-])c1)NC(=O)c1ccco1,15.7%
19,COc1cccc(C(=O)N(CN2CCCC2=O)c2cccc(Cl)c2)c1,-25.4%
20,OCC1(CCc2ccccc2)CCN(Cc2ccccc2Cl)CC1,-86%
21,Cc1ccc(Oc2ncccc2/C=N/OCc2ccc(Cl)cc2Cl)cc1,14.7%
22,Cc1ccccc1NC(=O)CN(C)S(=O)(=O)c1cccs1,2.52%
23,CN(Cc1c(C(=O)N/N=C/c2ccccc2)nnn1-c1nonc1N)C1CCCCC1,8.4%

# Reference: article PMC4336329 (PLoS ONE, 2015)
